Test results from PubChem BioAssay.
Values joined by “and” are separate entries in the source; they are usually repeats but may differ in a detail not shown here. Identical values can stand only once. Active and inactive are the calls of the source.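 How the source made its calls, unless noted: active means inhibition at or above 50% relative to wild type and mutant plate controls; inactive means inhibition below 50%.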

Key:
[1] = inhibitors of TNFa-induced NFkB p65 translocation, primary screen, imaging, HUVEC, MLSMR starter and 10KST1 sets (AID 438;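 active means inhibition above 20% together with a positive visual image hit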;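 further: compound added about 3h40 before a 20 min TNFalpha stimulation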;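 on inhibition: signal is the nuclear over cytoplasmic p65 intensity ratio per well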); settings: HUVEC TNFa-induced p65 nuclear translocation; cell count: measured here: nuclei count (cytotoxicity indicator), at 2.08 µM; inhibition: at 2 µM, stronger effect = higher value, 0% TNFa-plus-vehicle, 100% no-TNFa wells
[2] = inhibitors of mutant huntingtin aggregation, primary screen, imaging, exon1htt(103Q)mCFP cells, high-content imaging (AID 483;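 active means visual image review flags a hit and inhibition of aggregation exceeds 20%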;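 further: compound exposure lasted 3 days before fixation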;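 on nuclei count: percent of the per-plate median nuclei count of sample wells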); settings: exon1htt(103Q)mCFP cell line, aggregate imaging, at 2 µM; inhibition of aggregation: stronger effect = higher value; nuclei count: measured here: cell count, toxicity
[3] = inhibitors of E-selectin induction by TNFa, primary screen, imaging, HUVEC, immunofluorescence, MLSMR starter and 10KST1 sets (AID 487;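 active means visually confirmed hit in the image check and inhibition above 20%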;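 on inhibition: signal is fraction of cell area covered by stained E-selectin grains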;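 on nuclei count: 100% = median nuclei count of all wells on the same plate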); settings: HUVEC TNFalpha-induced E-selectin immunofluorescence imaging, at 2 µM; inhibition: stronger effect = higher value; nuclei count: measured here: cell number, toxicity
[4] = DUSP6 inhibitors restoring Erk phosphorylation by chemical complementation, primary imaging in DUSP6-transfected HeLa (AID 609;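 active means compounds giving at least 50% inhibition in the cell-based MKP-3 phosphatase rescue imaging test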;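 on inhibition: phospho-Erk level distribution per well compared with pooled transfected vehicle control wells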); settings: HeLa MKP-3 transfected, phospho-Erk imaging KS statistic, at 10 µM, cells stimulated with TPA for 15 min
[5] = target: Dual specificity protein phosphatase 6 (Homo sapiens) (UniProt Q16828); assay: as above; settings: HeLa MKP-3 transfected, phospho-Erk imaging KS statistic; at 10 µM; stronger effect = higher value; cells stimulated with TPA for 15 min
Dual specificity protein phosphatase 6 (Homo sapiens), sequence (Q16828 whole entry, looked up): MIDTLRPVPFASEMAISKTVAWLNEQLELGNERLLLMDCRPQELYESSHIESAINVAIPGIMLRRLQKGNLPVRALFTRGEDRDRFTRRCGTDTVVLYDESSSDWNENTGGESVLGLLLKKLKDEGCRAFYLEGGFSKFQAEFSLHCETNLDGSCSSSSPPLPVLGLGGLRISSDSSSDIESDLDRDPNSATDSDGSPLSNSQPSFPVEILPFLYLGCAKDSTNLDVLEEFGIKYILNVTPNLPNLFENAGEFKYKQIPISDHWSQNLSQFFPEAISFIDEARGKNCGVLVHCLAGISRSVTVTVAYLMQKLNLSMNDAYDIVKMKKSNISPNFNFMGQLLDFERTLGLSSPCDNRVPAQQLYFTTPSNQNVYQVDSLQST

[6] = target: Voltage-gated potassium channel subunit beta-2 (Rattus norvegicus) (UniProt P62483); assay: KvBeta enzyme negative modulators, primary screen, biochemical, NADPH fluorescence (AID 622;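 active means fluorescence slope higher than the sample average by over 3 SD, cut at about -0.22 in these data, passing the limit was not always enough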;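 further: slope of raw intensity against log time taken from 70 to 1610 s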); settings: recombinant KvBeta, 4-cyanobenzaldehyde reduction, at 10 µM, stronger effect = higher value
Voltage-gated potassium channel subunit beta-2 (Rattus norvegicus), sequence (P62483 whole entry, looked up): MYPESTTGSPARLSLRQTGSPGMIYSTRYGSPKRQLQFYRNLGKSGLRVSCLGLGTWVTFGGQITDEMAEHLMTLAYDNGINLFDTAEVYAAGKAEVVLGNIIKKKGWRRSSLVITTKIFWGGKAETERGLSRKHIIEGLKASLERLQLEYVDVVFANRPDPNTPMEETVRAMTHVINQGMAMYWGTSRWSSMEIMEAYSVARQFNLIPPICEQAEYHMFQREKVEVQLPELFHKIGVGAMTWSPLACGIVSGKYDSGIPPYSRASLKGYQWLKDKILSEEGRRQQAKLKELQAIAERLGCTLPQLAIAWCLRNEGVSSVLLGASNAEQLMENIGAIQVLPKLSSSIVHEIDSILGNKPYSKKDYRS

[7] = target: Voltage-gated potassium channel subunit beta-2 (Rattus norvegicus) (UniProt P62483); assay: KvBeta positive modulators, primary screen, biochemical, NADPH fluorescence (AID 623;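 active means NADPH fluorescence slope more negative than the mean of all samples by about 3 SD, 99.7% confidence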;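 further: fluorescence intensity change per second fitted from 20 to 320 s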); settings: Recombinant KvBeta, NADPH fluorescence decrease slope, 10 min; at 10 µM; stronger effect = lower value
[8] = target: Alpha-2C adrenergic receptor (Homo sapiens) (UniProt P18825); assay: modulators of alpha2C/GIRK thallium flux, primary screen, cell-based, HEK293 alpha2C/GIRK1/2 (AID 624;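 active means fluorescence slope after compound addition differing from the mean of all screened samples at 99.7% confidence, in either direction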;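 further: slope of fluorescence ratio to pre-addition baseline per second over 15 to 24 s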); settings: thallium flux BTC fluorescence, at 10 µM, actives lie on both sides
Alpha-2C adrenergic receptor (Homo sapiens), sequence (P18825 whole entry, looked up): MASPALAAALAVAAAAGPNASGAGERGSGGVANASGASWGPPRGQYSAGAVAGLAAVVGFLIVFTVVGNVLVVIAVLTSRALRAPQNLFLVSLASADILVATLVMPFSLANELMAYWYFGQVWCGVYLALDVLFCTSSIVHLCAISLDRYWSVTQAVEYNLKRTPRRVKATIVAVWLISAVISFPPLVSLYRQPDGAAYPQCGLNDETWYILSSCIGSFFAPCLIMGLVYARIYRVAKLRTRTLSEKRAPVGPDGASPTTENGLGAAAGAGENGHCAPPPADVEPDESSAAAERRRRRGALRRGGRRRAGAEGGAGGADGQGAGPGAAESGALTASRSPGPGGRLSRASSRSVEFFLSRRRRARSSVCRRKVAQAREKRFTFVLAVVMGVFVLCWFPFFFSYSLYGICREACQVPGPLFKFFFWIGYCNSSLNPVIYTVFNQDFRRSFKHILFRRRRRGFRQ

[9] = target: Muscarinic acetylcholine receptor M4 (Homo sapiens) (UniProt P08173); assay: compounds altering M4/GIRK thallium flux, either direction, primary screen, M4 allosteric agonist project, cell-based, HEK293 M4/GIRK, BTC-AM (AID 625;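 active means fluorescence slope after compound addition differing from the mean of all tested samples at 99.7% confidence, mostly higher but some lower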;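 further: thallium influx through GIRK channels coupled to M4 in HEK293 cells with BTC-AM dye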); settings: at 10 µM, actives lie on both sides
Muscarinic acetylcholine receptor M4 (Homo sapiens), sequence (P08173 whole entry, looked up): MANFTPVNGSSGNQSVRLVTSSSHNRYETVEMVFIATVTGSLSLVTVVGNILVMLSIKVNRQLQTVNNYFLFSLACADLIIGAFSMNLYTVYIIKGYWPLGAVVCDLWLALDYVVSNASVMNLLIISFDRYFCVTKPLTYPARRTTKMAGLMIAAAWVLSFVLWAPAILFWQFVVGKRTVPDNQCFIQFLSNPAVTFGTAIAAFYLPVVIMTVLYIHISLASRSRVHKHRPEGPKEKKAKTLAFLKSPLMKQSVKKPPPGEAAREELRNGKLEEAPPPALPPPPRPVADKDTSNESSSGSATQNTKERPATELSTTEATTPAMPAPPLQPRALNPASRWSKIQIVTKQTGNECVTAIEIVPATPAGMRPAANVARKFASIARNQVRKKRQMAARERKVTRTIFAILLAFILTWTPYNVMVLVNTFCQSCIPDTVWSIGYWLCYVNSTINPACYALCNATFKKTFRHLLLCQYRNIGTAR

[10] = inhibitors of larval lipid processing in zebrafish, primary screen, whole organism, PED6 fluorescence, gall bladder and intestine (AID 686;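 active means a full or partial loss of lipid-probe fluorescence in the fish gall bladder, intestine or both, judged by eye; inactive means no fluorescence loss, or compound toxic to the fish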;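 further: larvae 5 to 7 days old with five fish per well; signal comes from phospholipase A2 cleavage of quenched PED6 carried via bile; overnight exposure to compound and PED6 before scoring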); settings: Zebrafish larvae PED6 lipid processing, fluorescence scoring; screened at 20 µM (by protocol)
[11] = inhibitors of Chlamydomonas gravitaxis, primary screen, whole organism, Chlamydomonas reinhardtii, WT vs cilia-less mutant, absorbance, 96-well (AID 463189); settings: OD600 absorbance, 2 days, at 10 µM, stronger effect = higher value;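 further: 0% = wild type cc124 cells in DMSO and 100% = ciliumless bld1 mutant cells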
[12] = inhibitors of Sendai virus-induced IRF3 signaling, primary screen, TLR/RLR signaling modifier project, cell-based, Sendai virus stimulus, luciferase, 10K MLSCN set (AID 602276;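 active means inhibition at or above 50% at 10 µM; inactive means inhibition below 50%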;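 further: firefly luciferase from ISG56 promoter only with Renilla not read in this screen; 0% = Sendai virus plus DMSO and 100% = medium plus DMSO without virus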); settings: HEK293 RL24 IRF3 luciferase reporter, at 10 µM, stronger effect = higher value
[13] = inhibitors of poly I:C-induced TLR3 signaling, primary screen, cell-based, poly I:C stimulus, luciferase, 10K MLSCN set (AID 602277;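 active means inhibition of the reporter signal at or above 50%; inactive means inhibition below 50%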); settings: HEK293-TLR3 RL24 IRF3 luciferase reporter, at 10 µM, stronger effect = higher value
[14] = measured here: cell density z-score
[15] = measured here: nuclear c-Myc green intensity z-score
[16] = measured here: nuclear pErk red intensity z-score, stronger effect = higher value

Row | Structure (SMILES) | cell count [1] | inhibition [1] | inhibition of aggregation [2] | nuclei count [2] [%] | inhibition [3] | nuclei count [3] [%] | z-score [4, 14] | z-score [4, 15] | z-score [4, 16] | inhibition [5] | fluorescence slope [6] | NADPH fluorescence slope [7] | slope [8] | fluorescence slope [9] | outcome [10] | inhibition [11] | inhibition [12] | inhibition [13]
1 | Cc1c(C2Nc3ccccc3NC3=C2C(=O)CC(C)(C)C3)cnn1C (stereo not given) | 678 | 34.8% (active) | -2% (inactive) | 115 | -16.2% (inactive) | 101 | 0.508 | -0.847 | -0.607 | 14.7% (inactive) | -0.548 (inactive) | -2.1e-05 (inactive) | 0.00605 (inactive) | 0.00628 (inactive) | inactive | 14.4% (inactive) | 35.1% (inactive) | 99.4% (active)
2 | CCCc1nc(N2CCOCC2)c(C#N)c2c1CCCC2 | 496 | -5.5% (inactive) | -8.4% (inactive) | 89.6 | -58.9% (inactive) | 128 | -0.193 | 0.212 | -0.0343 | 5.35% (inactive) | -0.436 (inactive) | -0.000102 (inactive) | 0.00439 (inactive) | 0.00443 (inactive) | inactive | -4.21% (inactive) | 19.9% (inactive) | 22.6% (inactive)
3 | CC(=O)C1=C(NC(=O)c2ccccc2F)C[C@@H]2[C@H]1C2(C)C | 511 | 0.8% (inactive) | -2.1% (inactive) | 99.3 | -94.2% (inactive) | 126 | 0.289 | -1.02 | 0.959 | 11.9% (inactive) | -0.395 (inactive) | -7.2e-05 (inactive) | 0.00586 (inactive) | 0.00577 (inactive) | inactive | 13.1% (inactive) | -7.48% (inactive) | -10.2% (inactive)
4 | COc1ccc(C(=O)Cn2c(N3CCCCC3)nc3c2c(=O)n(C)c(=O)n3C)cc1OC | 537 | 4.7% (inactive) | 12.9% (inactive) | 90.8 | -58.1% (inactive) | 115 | -0.186 | 0.344 | 0.238 | 3.5% (inactive) | -0.424 (inactive) | -9.5e-05 (inactive) | 0.00577 (inactive) |  |  | 12.6% (inactive) | 14.5% (inactive) | 12.6% (inactive)
5 | c1ccc(-c2nnc(OCCN3CCOCC3)c3ccccc23)cc1 | 493 | -3.3% (inactive) | 18.6% (inactive) | 114 | -85.3% (inactive) | 126 | 0.666 | 0.289 | 1.89 | -5.26% (inactive) | -0.415 (inactive) | -0.000176 (inactive) | 0.00622 (inactive) |  |  | -11.2% (inactive) | 15.1% (inactive) | 20.9% (inactive)
6 | CCOC(=O)c1[nH]c2cc(OC)c(OC)cc2c1NC(=O)C(C)N1CCN(Cc2ccccc2)CC1 (stereo not given) | 541 | -4.7% (inactive) | 10.2% (inactive) | 106 | -11.1% (inactive) | 140 | 0.355 | -0.877 | -1.74 | 13.9% (inactive) | -0.0434 (active) | 2.3e-06 (inactive) | 0.00443 (inactive) | 0.00565 (inactive) | inactive | 19.7% (inactive) | -0.312% (inactive) | 3.3% (inactive)
7 | CCN(CC)CCN1C(=O)C(O)=C(C(=O)c2cccs2)C1c1ccccn1 (stereo not given) | 503 | 1.8% (inactive) | -4.1% (inactive) | 102 | -7.4% (inactive) | 120 | -0.956 | 0.653 | -1.67 | -0.608% (inactive) | -0.468 (inactive) | -0.000108 (inactive) | 0.00594 (inactive) | 0.0052 (inactive) | inactive | -9.88% (inactive) | 4.53% (inactive) | 12% (inactive)
8 | Cc1c(NC(=O)c2coc(=O)c(Br)c2)c(=O)n(-c2ccccc2)n1C | 620 | 1.7% (inactive) | 3.9% (inactive) | 101 | 4% (inactive) | 113 | -0.496 | 0.153 | -1.2 | 20.3% (inactive) | -0.46 (inactive) | -2.1e-05 (inactive) | 0.0067 (inactive) | 0.00586 (inactive) | inactive | 14% (inactive) | -5.82% (inactive) | 56.8% (active)
9 | COCCNC(=O)c1c(N)n(/N=C/c2cccs2)c2nc3ccccc3nc12 | 516 | 7.2% (inactive) | -25.1% (inactive) | 108 | -36.6% (inactive) | 107 | 0.126 | 0.305 | -0.729 | 1.75% (inactive) | -0.287 (inactive) | -9.2e-05 (inactive) | 0.00574 (inactive) |  |  | 17.7% (inactive) | 5.03% (inactive) | -26.9% (inactive)
10 | CCCN(CCC)C(=O)CC(c1ccc(F)cc1)c1ccco1 (stereo not given) | 558 | -1.8% (inactive) | 24.6% (inactive) | 92.6 | -37.9% (inactive) | 108 | 0.533 | -0.963 | -0.846 | 11.9% (inactive) | -0.467 (inactive) | -2.2e-05 (inactive) | 0.0041 (inactive) | 0.00507 (inactive) | inactive | 27.9% (inactive) | 19.1% (inactive) | 23% (inactive)
11 | CCN(CC)CCN1C(=O)C(O)=C(C(=O)c2ccco2)C1c1ccccn1 (stereo not given) | 439 | -6.3% (inactive) | 16.5% (inactive) | 89.2 | -87.6% (inactive) | 123 | 0.101 | -1.41 | 0.388 | 3.5% (inactive) | -0.431 (inactive) | -0.000163 (inactive) | 0.005 (inactive) |  |  | 14.9% (inactive) | 15.6% (inactive) | 18.9% (inactive)
12 | COC(=O)c1cc(Br)c(=O)n(-c2nccs2)c1 | 750 | -4.2% (inactive) | -14.3% (inactive) | 102 | -134% (inactive) | 142 | -1.41 | 0.813 | -2.4 | 38.2% (inactive) | -0.421 (inactive) | -5.6e-05 (inactive) | 0.00443 (inactive) | 0.00469 (inactive) | inactive | 6.75% (inactive) | -0.165% (inactive) | 1.38% (inactive)
13 | CCN(CC)C(=O)c1ccc(O)c(OC)c1 | 502 | -11.1% (inactive) | 8.7% (inactive) | 92.4 | -54.9% (inactive) | 125 | 0.597 | 0.258 | -0.513 | 8% (inactive) | -0.5 (inactive) | -7.4e-05 (inactive) | 0.00537 (inactive) |  |  | 4.81% (inactive) and 9.44% (inactive) | -6.3% (inactive) | 27.6% (inactive)
14 | CCCn1c(=O)c2[nH]c(C3CCCC3)nc2n(CCC)c1=O | 503 | -3.1% (inactive) | 26% (inactive) | 92.4 | -83.5% (inactive) | 117 | 0.276 | -0.431 | -1.23 | 3.59% (inactive) | -0.432 (inactive) | -7.8e-05 (inactive) | 0.00398 (inactive) |  |  | 4.71% (inactive) and -9.34% (inactive) | 14.1% (inactive) | 38.5% (inactive)
15 | C1CNCCNCCNCCN1 | 566 | -6.4% (inactive) | 12.4% (inactive) | 109 | -31.7% (inactive) | 105 | -1.12 | -0.574 | 0.0503 | 10.2% (inactive) | -0.481 (inactive) | -4.4e-05 (inactive) | 0.00519 (inactive) |  |  | 1.09% (inactive) | 13.2% (inactive) | 41.9% (inactive)
16 | CCN(CC)CCNC(=O)c1ccc(NC(C)=O)cc1 | 497 | -5.5% (inactive) | -5.6% (inactive) | 94.5 | 15.6% (inactive) | 104 | -0.982 | 0.436 | 0.661 | 5.79% (inactive) | -0.442 (inactive) | -5.7e-05 (inactive) | 0.00544 (inactive) |  |  | -7.67% (inactive) and -9.65% (inactive) | 12.9% (inactive) | 42.8% (inactive)
17 | COC(=O)c1ccccc1NC(=O)CSc1nnc(-c2ccncc2)o1 | 372 | -9.3% (inactive) | 3.1% (inactive) | 99.2 | -75.9% (inactive) | 128 | 0.433 | -0.668 | -1.26 | 3.42% (inactive) | -0.471 (inactive) | -4.2e-05 (inactive) | 0.00552 (inactive) | 0.00541 (inactive) | inactive | 4.81% (inactive) | 5.8% (inactive) | 19.8% (inactive)
18 | Cc1cc(OCC(=O)Nc2ccc3oc(-c4ccncc4)nc3c2)ccc1Cl | 485 | -6.9% (inactive) | -19.2% (inactive) | 100 | -81.7% (inactive) | 122 | 0.451 | -0.406 | -0.15 | 7.73% (inactive) | -0.458 (inactive) | -1.3e-05 (inactive) | 0.00694 (inactive) |  |  | -0.755% (inactive) | -19.3% (inactive) | -47.1% (inactive)
19 | CCOc1ccc(S(=O)(=O)N(C)C)cc1-c1nc2c(C(C)(C)C)nn(C)c2c(=O)[nH]1 | 411 | 20.9% (active) | -22.3% (inactive) | 107 | 27.5% (inactive) | 115 | 1.1 | 0.134 | -1.43 | 17.3% (inactive) | -0.477 (inactive) | -0.000115 (inactive) | 0.00418 (inactive) | 0.00621 (inactive) | inactive | 19.7% (inactive) | -1.7% (inactive) | -7.19% (inactive)
20 | CCc1cc(=O)oc2c(CN3CCN(C)CC3)c(O)c(Cl)cc12 | 430 | 3.2% (inactive) | 27.8% (inactive) | 85.9 | -40.7% (inactive) | 101 | 1.84 | 0.822 | -1.78 | 26.3% (inactive) | -0.266 (inactive) | -4.4e-05 (inactive) | 0.00532 (inactive) |  |  | 13.3% (inactive) | 16.8% (inactive) | 22.6% (inactive)
